In PubChem BioAssay AID1792 (The Scripps Research Institute Molecular Screening Center, 2009):
Screen size: about 16,000 compounds; about 130 (0.81%) were called active. The list comes from a sample in which actives are over-represented; it also holds similar structures and randomly drawn compounds. Values without a mark were called inactive. Cut-off read from the data, not from the text of the source: active = inhibition above about 75%; inactive = the rest.

molecular target: NADPH oxidase 1 (Homo sapiens) (UniProt Q9Y5S8); test: inhibitors of human NADPH oxidase 1 (Nox1) (AID 1792); details: HT29 cells, luminol chemiluminescence ROS; at 6.7 µM; stronger effect = higher value
Sequence (Q9Y5S8 whole entry, looked up): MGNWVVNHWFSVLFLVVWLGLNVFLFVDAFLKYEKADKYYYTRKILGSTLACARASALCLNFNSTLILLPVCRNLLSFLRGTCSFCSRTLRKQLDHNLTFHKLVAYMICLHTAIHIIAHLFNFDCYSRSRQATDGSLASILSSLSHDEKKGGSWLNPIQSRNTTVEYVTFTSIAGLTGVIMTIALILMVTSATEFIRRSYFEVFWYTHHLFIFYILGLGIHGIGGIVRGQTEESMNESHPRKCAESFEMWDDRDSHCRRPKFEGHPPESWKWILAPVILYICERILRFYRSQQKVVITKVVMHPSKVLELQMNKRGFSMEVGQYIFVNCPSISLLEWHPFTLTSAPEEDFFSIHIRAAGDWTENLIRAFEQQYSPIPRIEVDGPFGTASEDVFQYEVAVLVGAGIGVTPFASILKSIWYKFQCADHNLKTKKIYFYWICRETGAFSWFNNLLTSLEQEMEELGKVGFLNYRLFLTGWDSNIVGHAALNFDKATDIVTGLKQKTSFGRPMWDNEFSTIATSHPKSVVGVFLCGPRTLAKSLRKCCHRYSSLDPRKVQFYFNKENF

| Structure (SMILES) | inhibition |
| --- | --- |
| CSc1sc(NC(=O)N2CCOCC2)c(-c2ccc(Cl)cc2)c1C#N | 17.4% |
| O=C(c1ccc(C#Cc2ccccc2)o1)N1CCCCC1 | -23.7% |
| COc1ccc(OCCC(=O)NNC(=S)Nc2cc(Cl)ccc2Cl)cc1 | -22.8% |
| COc1cccc(NC(=S)NNC(=S)NC2CC3CCC2C3)c1 (stereo not drawn) | 87.8% (active) |
| N#Cc1nccnc1N1CCN(C(=O)c2ccccc2)CC1 | -2.33% |
| COc1ccc(NC(NC(=O)c2ccc(OC)cc2)(C(F)(F)F)C(F)(F)F)cc1 | -26.1% |
| O=C(NCc1cc2ccccc2s1)C1CN(C(c2ccccc2)c2ccccc2)C1 | -2.49% |
| COc1cccc(NC(=S)N(CCC#N)C2CCCCC2)c1 | -44.9% |
| Cc1cc(Cl)ccc1NC(=S)NNC(=S)Nc1ccc(F)cc1 | 87.6% (active) |
| N#Cc1cn(-c2cccc(C(F)(F)F)c2)c(=O)n(Cc2ccc(Cl)cc2)c1=O | 11.4% |
| N#C/C(=C\N1CCc2ccccc21)S(=O)(=O)c1ccc(C(F)(F)F)cn1 | -30.5% |
| CC1(C)C2CC[C@](C)(C2)C1NC(=O)c1c(Cl)cccc1Cl (stereo partly drawn) | -15.2% |
| Cc1c(C(=O)Nc2ccccc2)sc2cc(C(C)(C)C)sc12 | 4.35% |
| COc1ccc(Cc2nnc(SC)[nH]c2=O)cc1 | -41.8% |
| COc1ccc2c(OC(C)=O)coc2c1 | -103% |
| COc1ccc(-c2nnc(SCC(O)C(F)(F)F)n2-c2cccc(OC)c2)cc1 (stereo not drawn) | -65.7% |
| N#C/C(=C\c1sccc1Oc1ccccc1)S(=O)(=O)c1ccc(C(F)(F)F)cn1 | -16.5% |
| CSc1n[nH]c(=O)n1-c1cccc(C(F)(F)F)c1 | -36.5% |
| CS(=O)(=NC(=O)c1cc2ccccc2o1)c1ccc(Cl)cc1 (stereo not drawn) | 3.12% |
| O=C1C=C(NNc2ccccc2)CCC1 | -9.52% |
| N#Cc1cncc(Br)c1 | -66.5% |
| O=C(CNC(=O)c1ccccc1F)c1ccc(Br)cc1 | -16.2% |
| CC(C)(C)c1csc(Sc2ccc([N+](=O)[O-])cc2[N+](=O)[O-])n1 | -42.4% |
| CS/C(=N/S(=O)(=O)c1c(C)noc1C)NNC(=O)Nc1ccc(Cl)cc1 | 20% |
| CCOC(=O)/C(C#N)=C/c1ccc(-c2nccs2)cc1C(C)(C)C | 8.33% |
| O=C(CSC1=NCCc2ccccc21)Nc1ccc(F)cc1F | 0% |
| COc1c(/C(N)=N/O)cc(C)c2c1CCC2 | 8.11% |
| COC(=O)c1c(C)noc1-c1ccno1 | -21.7% |
